Data on 26 compounds can be found in PubChem BioAssay AID777 (Sanford-Burnham Center for Chemical Genomics, 2007).

The whole screen tested about 96,000 compounds, of which about 19,000 (20%) were called active.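 Rule for the calls: active = blocking of liver enzyme CYP2C9 beyond about 50% at 5 µM (limit read from the data); inactive = the rest.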 Not all results are given here.

Cytochrome P450 2C9 (Homo sapiens), sequence (P11712 whole entry, looked up): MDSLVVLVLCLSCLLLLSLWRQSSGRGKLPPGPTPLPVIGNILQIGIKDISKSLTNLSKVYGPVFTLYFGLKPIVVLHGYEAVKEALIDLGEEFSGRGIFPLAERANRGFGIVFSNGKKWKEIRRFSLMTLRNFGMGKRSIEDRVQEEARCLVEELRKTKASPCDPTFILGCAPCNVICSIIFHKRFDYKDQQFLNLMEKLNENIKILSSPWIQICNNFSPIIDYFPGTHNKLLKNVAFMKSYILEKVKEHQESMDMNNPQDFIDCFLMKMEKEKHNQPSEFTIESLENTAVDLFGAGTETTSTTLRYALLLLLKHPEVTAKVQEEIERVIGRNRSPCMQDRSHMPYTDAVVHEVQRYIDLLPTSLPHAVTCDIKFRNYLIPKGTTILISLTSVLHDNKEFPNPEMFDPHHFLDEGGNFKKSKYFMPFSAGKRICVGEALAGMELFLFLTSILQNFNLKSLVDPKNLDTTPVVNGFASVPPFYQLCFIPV

This assay addresses Cytochrome P450 2C9 (Homo sapiens) (UniProt P11712). Kind of assay: blockers of cytochrome P450 2C9 activity – biochemical, luminescence, ADME assay, primary screen (AID 777). Particulars: CYP2C9 Supersomes, luciferin-H conversion, at 5 µM, hits give high values.
As to `COc1ccc(-c2nnco2)cc1OC`, the inhibition (in general, the relative decrease from the control value, in per cent) is -14.9% (inactive).

Turning to `CCOC(=O)c1sc2nc(SC)nc(-c3ccccc3)c2c1N`, the inhibition was 13.3% (inactive).

As for `CC(=O)N1CCCc2cc(S(=O)(=O)CCC(=O)N3CCN(c4ccccc4)CC3)ccc21`, the inhibition was -45.2% (inactive).

Regarding `Cc1cccc(N2CCN(Cc3c(C)n(C)n(-c4ccccc4)c3=O)CC2)c1C`, the inhibition is -16.5% (inactive).

Turning to `Cc1cc(Cl)c(S(=O)(=O)NCc2cccnc2)cc1OCC(N)=O`, the inhibition is -9.2% (inactive).

`CC1CCC(NC(=O)c2ccc(N3CCCC3=O)cc2)CC1` (stereo unspecified): the inhibition was 5.2% (inactive).

For `COc1ccc(Cl)cc1C(=O)Nc1ccc(N(C)C(C)=O)cc1`, the inhibition is -206% (inactive).

As to `CCc1ccc(N2CC(C(=O)NC3=NCCS3)CC2=O)cc1` (stereo unspecified), the inhibition is 27.4% (inactive).

Turning to `O=C(O)c1cc(S(=O)(=O)N2CCCCCC2)c(Cl)cc1Cl`, the inhibition was 22.4% (inactive).

For the compound `COc1ccc(OC)c(NC(=O)CC(Cc2ccccc2OC)C(=O)O)c1` (stereo unspecified), the inhibition is 40.6% (inactive).

Consider `COc1ccc(S(=O)(=O)N2CCN(c3ncnc4c(-c5ccccc5)nsc34)CC2)cc1`, for which the inhibition is 51.9% (active).

Regarding `C=CCOC(=O)C1=C(C)NC(SCC(=O)OCC)=C(C#N)C1c1ccc(C)cc1` (stereo unspecified), the inhibition was 64.3% (active).

For the compound `CSc1nc(C)cc(SC(C(C)=O)C(=O)Nc2ccccc2)n1` (stereo unspecified), the inhibition was 65.3% (active).

For `O=C(COC(=O)c1ccc2c(c1)OCCO2)NCc1ccccc1`, the inhibition is -9.3% (inactive).

As for `Cn1c(=O)c(C(=O)Nc2ncccn2)c(O)c2ccccc21`, the inhibition is -24.6% (inactive).

`Cc1ccc(N2C(=O)CC(Sc3ncn[nH]3)C2=O)cc1` (stereo unspecified): the inhibition is -1.5% (inactive).

On to `Cc1nc2ccc(C(=O)O)cc2[nH]1`, for which the inhibition was 14.9% (inactive).

With `O=C(O)c1ccccc1-c1ccccc1C(=O)Nc1cccc2ccccc12`, the inhibition is 36% (inactive).

With `N#C/C(=C/c1ccc(Cl)cc1)NC(=O)c1ccccc1`, the inhibition was 40.8% (inactive).

As for `O=c1[nH]c(=O)n(Cc2ccco2)c2c1C(C(F)(F)F)(C(F)(F)F)N=C(c1ccco1)N2`, the inhibition was 1.8% (inactive).

Consider `CCOC(=O)C1CCCN(C(=O)c2sc3nc(C)nc(N4CCOCC4)c3c2C)C1` (stereo unspecified), for which the inhibition was 23.1% (inactive).

`O=C(COc1cc(Cl)c(Cl)cc1Cl)NC(=O)NC1CCCC1`: the inhibition is -13% (inactive).

Turning to `Cc1ccc(S(=O)(=O)N2CCC(C(=O)OCC(=O)N3CC(=O)Nc4ccccc43)CC2)cc1`, the inhibition was 54.7% (active).

In the case of `O=C(Cn1cc(-c2nnnn2-c2ccc(Cl)cc2)c(=O)c2ccccc21)c1ccccc1`, the inhibition is -11.4% (inactive).

As for `COc1ccc2nc(N3CCCC(O)C3)c(C#N)cc2c1` (stereo unspecified), the inhibition was 63.9% (active).

As for `Cc1cc2nc(C)n(CCCNC(=O)Nc3ccccc3)c2cc1C`, the inhibition is 44.6% (inactive).
